# In the library only some 3.9% were active in any assay of this set; here they are far more common.
# TROY NFkB inh = blocks TROY-dependent signaling in reporter cells; Q293 LMP1-TROYcd NF-kB luciferase reporter, 4 h; inhibition, % at 10 µM; 360,000 tested, 0.98% active; AID 1347056;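 active means compounds whose plate-normalised and pattern-corrected inhibition of the luciferase reporter signal at the single screening dose is 50% or more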
# HIF-2a block = blocks HIF-2a reporter activity | 786-0 RCC cells HIF-2a reporter, luciferase luminescence, overnight | inhibition, % at 18.8 µM | 360,000 tested, 0.72% active | AID 624352;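 active means inhibition of the luminescence signal of 40% or more relative to plate controls, in a single-dose primary screen at 18.75 µM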
# KKLEB cytotox = reduces viability of KKLEB cystic fibrosis airway cells | KKLEB CF airway cells viability, ATPlite luminescence, overnight; hits give low values; cells stimulated with P. aeruginosa culture filtrate | activity change (cytotoxicity), % at 5 µM | 360,000 tested, 0.36% active | AID 602141;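 active means corrected activity change at or below -50% at 5 µM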
# Peg3 prom inh = Peg3 promoter activity inhibition; HeLa PEG-Prom luciferase reporter, luminescence, overnight; 360,000 tested, 1.7% active; inhibition, % at 20 µM;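 active means inhibition of at least 50% at 20 µM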
# CF NFkB block = cystic fibrosis NF-kB activation inhibition; KKLEB NF-kB-GFP reporter, PAF-induced, GFP fluorescence overnight; inhibition, % at 5 µM; 360,000 tested, 0.86% active; AID 588850;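 active means at least 50% inhibition at 5 µM, scaled per plate between neutral and stimulator controls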;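 further: PAF is a Pseudomonas aeruginosa culture filtrate used as stimulus; plate controls were PAF-stimulated DMSO wells for no effect and unstimulated DMSO wells for full effect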
# TWEAK Fn14 block = inhibitors of TWEAK-Fn14 interaction signaling | 360,000 tested, 2% active | inhibition, % at 10 µM | TWEAK-stimulated Fn14 reporter cells, luciferase luminescence, 8 h; in the data active means inhibition above about 50%
# CF NFkB inh conf = confirmation of cystic fibrosis induced NF-kB inhibitors | KKLEB CF airway cells, PAF-induced NF-kB-GFP fluorescence, overnight | inhibition, % at 5 µM | 1,300 tested, 64% active | shares compounds with CF NFkB block; in the data active means inhibition above about 40%;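 further: stimulus PAF is a Pseudomonas aeruginosa filtrate and not platelet activating factor; plate controls were DMSO wells with stimulus for no effect and unstimulated DMSO wells for full effect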
# Active calls of the source: *; i = inactive; . = no result shown.
SMILES,TROY NFkB inh,HIF-2a block,KKLEB cytotox,Peg3 prom inh,CF NFkB block,TWEAK Fn14 block,CF NFkB inh conf
Cc1nnc(N2CCCC(C(=O)NCc3ccccc3F)C2)c2nn(-c3ccccc3)c(C)c12 (stereo unspecified),24.7,17.1,1.3,14.9,-16.2,-9.2,.
COc1ccc(C(=O)N[C@H](C(=O)Nc2nc3ccccc3[nH]2)C(C)C)cc1,-2.3,-185.9,-19.1,-183.4,54.8*,15.2,77.7*
COC(=O)c1cc2ccccc2n1S(=O)(=O)c1ccccc1,-0.2,7.4,-1.8,12.3,-4.6,-2.9,.
Cc1cc(C(=O)NNC(=O)/C=C/c2ccccc2Cl)c(C)o1,-39.8,-5.9,-17.0,-2.6,-3.9,5.2,.
COc1cc(-c2nnc(NC(=O)CCS(=O)(=O)c3ccc(F)cc3)o2)cc(OC)c1OC,-1.4,-2.7,-29.5,-10.0,54.1*,2.0,34.2
CCOC(=O)N1CCN(C(=O)c2cccc(S(=O)(=O)Nc3ccc(F)cc3)c2)CC1,0.5,19.7,6.1,1.4,4.8,2.6,.
CCOC(=O)N1C(=O)[C@](c2ccc(Cl)cc2)(C(C)C)N1C(=O)OCC,-3.4,25.9,-5.7,67.9*,51.0*,34.1,8.9
CCOc1ccc(OCC)c(NC(=O)c2nnn(CC(=O)Nc3cc(C)cc(C)c3)c2N)c1,-4.6,-0.6,-33.3,25.6,50.4*,-15.1,37.1
Cc1cccc(N2CCN(C(=O)c3ccc(S(=O)(=O)N(C)c4ccccc4)cc3)CC2)c1C,29.5,11.1,-31.1,34.8,53.8*,60.8*,43.6*
Fc1ccc(NC(=S)N2CCCN(c3ccc(C(F)(F)F)cn3)CC2)c(F)c1,26.9,-1.5,-3.8,-1.7,20.5,32.5,.
O=C1CC(C(=O)Nc2ccc(F)cc2)n2cnnc2N1 (stereo unspecified),-6.9,23.2,4.0,14.1,5.6,34.5,.
O=C(Nc1ccc(Br)c2ccccc12)c1ccc2ccccc2c1O,50.8*,-141.6,-46.5,-13.0,53.6*,55.3*,72.7*
O=C(Oc1ccc(F)cc1C(=O)/C=C/c1cccs1)c1cccc([N+](=O)[O-])c1,9.6,27.6,0.6,18.0,50.4*,6.9,59.8*
O=C(Nc1ccccc1N1CCOCC1)c1cc(-c2ccco2)nc2ccccc12,-26.5,-6.8,-12.8,59.6*,75.3*,25.2,86.5*
COc1ccc(-c2ccc(CN3C(C(C)C)C(=O)N(Cc4cn(CCC5OCCO5)nn4)CCS3(=O)=O)cc2)cc1OC (stereo unspecified),0.1,4.8,-16.0,13.0,28.9,10.2,.
COc1ccc(-c2cnc3c(NC=O)cc(-c4ccccc4OC)cn23)cc1OC,25.9,-8.1,-33.9,44.2,64.7*,52.7*,90.8*
O=C(COC(=O)c1ccc2[nH]c3c(c2c1)CCCC3)Nc1ccccc1Cl,26.6,-11.9,-38.3,19.0,56.3*,-44.7,54.0*
COc1ccc(-n2c(C(C)n3nc(C)c([N+](=O)[O-])c3C)n[nH]c2=S)cc1 (stereo unspecified),1.8,14.5,12.2,-0.4,-13.0,-0.7,.
COc1ccc(Cc2nnc(SCc3ccc([N+](=O)[O-])cc3)o2)cc1,45.0,19.6,0.2,6.9,65.4*,65.0*,85.9*
Cc1nnc(SCC(=O)N2CCC(c3noc4ccc(F)cc34)CC2)s1,40.4,2.2,-14.5,1.7,63.6*,68.1*,90.4*
CC(C)(C)OC(=O)CNC(=O)c1[nH]cnc1C(=O)NC1CCNCC1,-3.3,4.2,5.3,-1.6,-4.6,11.1,.
Cc1nc(C(=O)O)cc2c1[nH]c1ccccc12,-4.1,8.7,-1.4,-0.1,-6.8,0.0,.
CN1CCN(C(=O)CCN2C(=O)/C(=C\c3ccc(F)cc3)SC2=S)CC1,-8.2,-17.4,12.2,14.9,7.3,6.0,.
O=C(NCCCNC(=O)c1ccc(Cl)cc1Cl)c1cnccn1,8.1,6.5,2.0,-7.1,1.4,5.8,.
CC(C)C[C@@H]1NC(=O)[C@H](Cc2ccccc2)N(C)C(=O)[C@H](C)NC(=O)c2ccccc2NC(=O)[C@H](Cc2ccc(O)cc2)N(C)C1=O,-3.3,-7.6,-23.6,51.9*,82.1*,25.6,94.2*
SMILES,TROY NFkB inh,HIF-2a block,KKLEB cytotox,Peg3 prom inh,CF NFkB block,TWEAK Fn14 block,CF NFkB inh conf
Cc1ccc(CNc2ncnc3ccc(-c4ccoc4C)cc23)o1,-4.9,14.6,-5.0,18.5,73.5*,64.9*,96.9*
CCc1ccc(OCCNC(=O)c2ccccc2SCc2ccccc2)cc1,35.6,14.1,0.2,36.0,-1.1,7.9,.
O=Nc1ccc(NO)c2ccccc12,35.7,0.5,-19.1,-22.8,85.1*,70.8*,53.9*
CCn1c2ccccc2c2cc(/C=N/O)ccc21,34.1,3.3,-9.3,-19.9,71.5*,71.2*,62.1*
CC(C)c1ccc(CC(=O)N2CCC2(C)C(=O)Nc2cccc(C#N)c2)cc1 (stereo unspecified),18.4,9.5,-6.7,7.1,0.5,11.5,.
CC/C(=N\NC(=O)C1CC1)c1cccc(Cl)c1,4.9,10.9,3.9,-9.9,5.1,2.4,.
COc1ccc(CCn2c(N3CCOCC3)nc3c2c(=O)[nH]c(=O)n3C)cc1,8.1,10.9,5.8,14.5,-26.2,-5.8,.
COc1nc(-c2ccc(C)cc2)ccc1-c1noc(-c2cccnc2)n1,-7.6,-5.7,-32.1,-14.2,52.8*,-0.4,19.2
COc1ccccc1NC(=O)CCCc1nnc2n(C)c(=O)c3sccc3n12,0.6,11.3,6.1,8.7,0.4,6.6,.
COc1ccc(/C=N/NC(=O)c2[nH]c3ccc(Br)cc3c2-c2ccccc2)cc1,22.4,26.1,-33.2,-9.8,81.0*,-30.2,81.4*
Cc1nn(-c2ccccc2Cl)c2sc(C(=O)Nc3nnc(C4CC4)s3)cc12,4.4,20.0,-14.1,17.9,13.5,-28.7,.
O=C1C(=O)N(CCS(=O)(=O)c2ccccc2)c2ccc(F)cc21,2.5,-12.7,-16.8,4.8,65.6*,10.2,22.0
O=C(CCS(=O)(=O)c1ccccc1)Nc1ccc2c(c1)C(=O)NC2=O,12.5,9.6,-0.4,9.3,-11.4,-3.5,.
COc1cc(CN(C)c2ccc(S(=O)(=O)N3CCCC3)cn2)ccc1OC(F)F,14.2,11.2,-13.2,7.9,54.3*,1.5,54.6*
O=C1Cc2c([nH]c3ccc(Br)cc23)-c2ccccc2N1,4.2,i,-25.4,94.8*,85.4*,79.3*,105.6*
CCC(CO)Oc1cc(NCc2ccc(C)c(C)c2)c2ncn(C(C)C)c2c1 (stereo unspecified),7.6,7.4,-11.2,29.0,51.5*,10.7,11.5
CC(=O)Nc1nonc1-c1nc2ccccc2n1CC1CC1,8.3,-8.2,-22.2,21.2,59.7*,-0.2,45.2*
